Source: PubChem BioAssay
Rab9 prom act: qHTS Assay for Rab9 Promoter Activators; AID 485297, 2010; Potency, µM (series often up to 9.22 µM), inactives show at the highest dose activation, negative = inhibition, most hits filed as activators; Huh7 Rab9 promoter-luciferase reporter, luminescence, 24 h; 320,000 compounds, 2.8% hits; further: % of control where 0% means no effect; nearly all actives have a fitted effect of over 60% in size
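Luciferase signal after 10 min detection reagent at ambient indicates Rab9 promoter upregulation; stably transfected Huh7 cells were treated 24 h with compound in DMSO at 37 °C, 5% CO2.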
FLuc counter: qHTS profiling assay for firefly luciferase inhibitor/activator using purifed enzyme and Km concentrations of substrates (counterscreen for miR-21 project). Luciferin 4-monooxygenase (Photinus pyralis), P08659. purified FLuc, Km substrates, luminescence inhibition. Potency, µM (top dose mostly 57.5 µM), inactives show top-dose activity change, negative = inhibition, usual class: inhibitors. 360,000 compounds, 6.9% hits. AID 588342, 2011;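 further: plate controls were vehicle for no effect and reference inhibitor for full effect; nearly all actives have a fitted effect of over 55% in size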
Target sequence (P08659 whole entry, looked up): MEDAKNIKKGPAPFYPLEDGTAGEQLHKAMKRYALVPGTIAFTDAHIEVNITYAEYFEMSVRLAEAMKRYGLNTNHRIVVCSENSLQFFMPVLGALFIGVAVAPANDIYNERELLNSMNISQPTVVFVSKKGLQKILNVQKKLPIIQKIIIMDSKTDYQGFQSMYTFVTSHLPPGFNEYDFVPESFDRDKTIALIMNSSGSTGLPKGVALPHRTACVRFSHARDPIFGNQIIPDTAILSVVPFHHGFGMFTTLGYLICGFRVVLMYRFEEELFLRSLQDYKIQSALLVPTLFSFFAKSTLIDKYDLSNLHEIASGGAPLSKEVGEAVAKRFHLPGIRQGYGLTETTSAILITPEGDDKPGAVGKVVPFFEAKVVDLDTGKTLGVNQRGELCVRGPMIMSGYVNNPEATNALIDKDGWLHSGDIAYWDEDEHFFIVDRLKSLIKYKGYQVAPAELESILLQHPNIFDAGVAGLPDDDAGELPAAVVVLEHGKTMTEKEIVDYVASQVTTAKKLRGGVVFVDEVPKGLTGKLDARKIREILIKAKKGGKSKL
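Purified P. pyralis luciferase, 10 nM final, with Km-level 10 uM D-luciferin and 10 uM ATP in 50 mM Tris acetate pH 7.5, 10 mM Mg acetate, 0.01% Tween-20, 0.05% BSA; 6-point qHTS titration about 60 µM downward; luminescence read.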
NPC1 promoter act: qHTS Assay for NPC1 Promoter Activators; Huh7 NPC1 promoter luciferase reporter, 24 h; Potency, µM (titrated, usually from 9.22 µM), inactives show at the highest dose activation, usual class: activators; 320,000 compounds, 2.4% hits; further: % of control where 0% means no effect; nearly all actives have a fitted effect of over 60% in size
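Stable NPC1-promoter luciferase Huh7 line; cpd (DMSO) 24 h, 37 °C, 5% CO2; Amplite luciferase reagent 10 min RT; luminescence readout. qHTS format.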
ELG1 genotox: qHTS screen for small molecules that induce genotoxicity in human embryonic kidney (HEK293T) cells expressing luciferase-tagged ELG1; AID 504466, 2011; Potency, µM (titrated, usually from 46 µM), without a hit: at the top dose activity change, positive = activation, usual class: activators; HEK293T ELG1-luciferase reporter, luminescence, 16 h; 330,000 compounds, 1.3% hits; further: % of control where 0% means no effect; nearly all actives have a fitted effect of over 60% in size
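Luminescence read-out: rising ELG1-luciferase signal, reflecting elevated ELG1 protein under genetic stress, flags genotoxic compounds. Cells were treated for 16 hr at 37 °C before ONE-Glo detection.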
SMN2 splice up: qHTS Assay for Enhancers of SMN2 Splice Variant Expression. AID 1458, 2008. 210,000 compounds, 2.8% hits. HEK293 SMN2-luciferase splicing reporter, luminescence, 30-36 h. Potency, µM (top dose mostly 46.1 µM), for the others: at the highest dose activity change, positive = activation, usual class: activators; further: % of control where 0% means no effect; nearly all actives have a fitted effect of over 55% in size
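HEK293 cells carry an SMN2 minigene-luciferase reporter in which exon 7 inclusion puts luciferase in frame. Cells were seeded at 2000 cells/well, attached for 10-12 hours, then exposed to compounds for 30-36 hours at 37C before ONE-Glo luminescence.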
The depositor's hits bear a star; ? = inconclusive; . = not tested or not shown; [ ] = remark or other dose. This is a sample that favours compounds with a hit; in the whole collection about 7.4% have one here. The call rests on the fitted dose curve; in most records, active means well fitted curve in the direction sought with a large enough effect; inconclusive means small, poorly fitted or top-dose-only effect, or another doubt; inactive means no such curve, though single readings can be large; an effect the other way counts as inactive or inconclusive. Potency means the concentration at half of the fitted maximal effect.

SMILES	Rab9 prom act	FLuc counter	NPC1 promoter act	ELG1 genotox	SMN2 splice up
CCOc1ccc(Nc2nn(-c3ccc(OC(F)(F)F)cc3)nc2C(C)=O)cc1	.	-1%	.	.	10%
Nc1nnc(SCCOc2cccc(Br)c2)s1	14%	?	13%	9%	-2%
CN(C(=O)c1oc(=O)c2ccccc2c1-c1ccccc1)c1cccc(Cl)c1	.	-6%	.	.	-12%
CNc1nn(-c2cccc(Cl)c2)nc1N	?	24µM*	?	11µM*	?
CCOc1cc(CNC(=O)C2COc3ccccc3C2)cc(OCC)c1OCC (stereo unspecified)	.	-2%	.	.	.
CCOc1nc(Nc2ccccc2F)nc(OCC)n1	5%	2%	2%	-6%	.
N[C@H](C(=O)O)[C@H](Cc1ccccc1)C(=O)O	11%[46.1 µM]	.	2%[46.1 µM]	.	.
C/C(=N\NC(=O)c1nn(C)cc1Br)c1cccc(NC(=O)C(C)(C)C)c1	-8%	?	-4%	4%	-7%
COc1ccc(/C=N/NC(=O)c2ccc(O)cc2O)cc1CSc1ccccn1	3%	27µM*	1%	4%	7%
O=C1CCC(=O)N1c1ccc(CSc2nc3ccccc3[nH]2)cc1	22%	?	13%	?	-9%
Cc1c(C(=O)NCc2cccnc2)sc2nc(-c3ccc(F)cc3)cn12	16%	19µM*	25%	?	-78%
Cc1cccc(-c2nc(C#N)c(NCC3CCCO3)o2)c1 (stereo unspecified)	2.5µM*	12µM*	2.8µM*	?	.
CN(C)c1ccc(/C=N/N=C/c2ccccc2O)cc1	0.56µM*	0.3µM*	0.45µM*	?	-44%
COC(=O)N[C@@H](/C=C/c1ccccc1)[C@@H](C)[N+](=O)[O-]	.	.	.	.	12%
c1csc(-c2nc3c4ccccc4c4ccccc4c3[nH]2)c1	-7%	15µM*	-4%	-13%	-10%
CCN(CC)c1ccc(N=C2C(=O)Nc3ccccc32)cc1	6%	6.7µM*	1%	-9%	.
Clc1ccc(/C=N/NC2=Nc3cccc4cccc2c34)cc1	0.63µM*	1.7µM*	0.63µM*	?	11µM*
CN(C)c1cccc(C(=O)OCC(=O)N(C)c2ccccc2)c1	-1%	-2%	1%	0%	.
O=C(OCc1ccc(Cl)cc1)c1cnccn1	6%	-4%	4%	-1%	19%
Cc1o[nH]c(=O)c1CCC(N)C(=O)O (stereo unspecified)	.	.	.	.	-6%
COc1ccc(C(=O)Nc2ccc3ccccc3c2)c(OC)c1	?	0.85µM*	3.5µM*	2.1µM*	.
CCCn1c(C)cc(C(=O)COc2ccc(C)nc2[N+](=O)[O-])c1C	18%	?	4%	14%	.
O=C(COc1ccc(Cl)cc1Cl)N1CCCN(C(=O)COc2ccc(Cl)cc2Cl)CC1	-2%	-9%	-2%	-12%	-34%
COC(=O)c1ccc(NC(=O)c2c(-c3ccccc3)c(-c3ccccc3)nn(C)c2=O)cc1	.	-11%	.	.	2%
COc1ccc(OC)c(/C=C/C(=O)c2ccc3c(c2)OCCO3)c1	23%	2.4µM*	20%	7%	.
SMILES	Rab9 prom act	FLuc counter	NPC1 promoter act	ELG1 genotox	SMN2 splice up
CCN(CC)CCn1c(-c2ccccc2)nc2c(NC3CCCCC3)nc(C)nc21	.	.	.	.	-8%
O=Cc1cc(N=Nc2cccc(C(=O)O)c2)ccc1O	?	11µM*	?	-2%	15%
CCOC(=O)c1ccc2[nH]c3ccccc3c2c1	?	19µM*	18%	10%	?
COC(=O)c1cc(=O)[nH]c(=O)[nH]1	.	.	.	.	-1%[9.22 µM]
Cc1nc(-c2ccc(S(=O)(=O)N3CCN(c4ccccc4F)CC3)cc2)co1	.	2%	.	.	.
Cc1cccc2sc(N(Cc3cccnc3)C(=O)C3CCCCC3)nc12	.	1%	.	.	.
Cc1ccc(COC(=O)c2[nH]c3c(c2C)C(=O)CC(c2ccc(Cl)cc2)C3)cc1 (stereo unspecified)	.	1%	.	.	-10%
Cn1c(C(=O)O)c(CC(=O)Nc2ccc3c(c2)OCCO3)c2ccccc21	5%	19µM*	-1%	?	-35%
Cc1nnc2c3ccccc3c(-c3ccc(O)cc3)nn12	-5%	0%	-3%	?	29%
CCCNc1c(F)c(F)c2c(C)c3ccccc3nc2c1F	?	6µM*	?	?	13%
CCOC(=O)c1nn(-c2ccc3ccccc3c2)cc1O	23%	8.5µM*	?	15µM*	13%
Cn1cc(Br)c(C(=O)Nc2sc3c(c2C(N)=O)CCCC3)n1	?	3µM*	7%	11%	.
CC(C(=O)NCc1cccc(Br)c1)n1ncn2cccc2c1=O (stereo unspecified)	.	13µM*	.	.	.
Cc1ccc(-c2cn3c(n2)SCC3)cc1	2µM*	?	2.2µM*	-7%	11µM*
Cc1cc(C)c2c(n1)SCCN2C(=O)Nc1ccc(C(=O)Nc2ccc(C(C)C)cc2)cc1	.	-8%	.	.	.
CN(Cc1ccccc1)Cc1c(F)cccc1F	-4%	15%	-2%	-5%	1.4µM*
COc1cccc(/C=C/C(=O)Nc2ccc3c(c2)OCCO3)c1OC	0.4µM*	0.76µM*	0.4µM*	1.3µM*	2.8µM*
COCC1CCN(Cc2nc(-c3ccc4c(c3)OCO4)no2)C1 (stereo unspecified)	2.8µM*	?	?	?	.
CC(C)OCCCNC(=O)CN1C(=O)c2ccccc2Sc2ncccc21	.	5%	.	.	.
COc1ccc(CNC(=O)c2ccc(-c3nc(CSc4ccc(C)cc4)c(C)o3)cc2)cc1OC	.	4%	.	.	.
c1ccc(CCSc2ncnc3nc[nH]c23)cc1	?	15µM*	?	7%	-7%
COc1ccc2oc(-c3ccc(C)c(NC(=O)c4ccc(N5CCOCC5)c([N+](=O)[O-])c4)c3)nc2c1	4%	6µM*	16%	?	4%
Cc1cc(/C=C(\C#N)C(=O)Nc2ccccc2)c(C)n1-c1cccnc1	2.8µM*	1.5µM*	?	13%	5.6µM*
Cc1cc(C(=O)CNCc2ccco2)c(C)n1-c1ccc(F)cc1	2µM*	3.4µM*	1.6µM*	?	-5%
Cc1cc(Cl)ccc1OC(C)C(=O)OCC(=O)Nc1ccc2[nH]c(=O)[nH]c2c1 (stereo unspecified)	-1%	-1%	-4%	-2%	.
CCOc1ccc(-c2nc(-c3ccc(OC)cc3)no2)cc1OCC	1%	-3%	-1%	-1%	-30%
COc1ccc(C(=O)Nn2c(SCc3cccc([N+](=O)[O-])c3)nc3ccccc3c2=O)cc1	3.5µM*	5.4µM*	4µM*	0.73µM*	.
